# In PubChem BioAssay (NCI):
# The panel holds about 83,000 compounds, 20% with a hit somewhere; the sample as a whole holds those more often.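 Percent growth is the endpoint: 0 to 100 indicates growth inhibition (40 means 60% inhibition), 0 means no net growth, and negative values indicate cell death.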 A number with no mark means an inactive call. The source made the active and inactive calls. The calls were made as follows: active = growth percent below 10; inactive = the rest.
# Key:
# Assay in all cases: NCI-60 one-dose screen, 48 h (100 = growth as untreated, 0 = no growth, -100 = all killed)
# Settings in all cases: 10 µM unless noted
# MDA-MB-435 melanoma = tested on: MDA-MB-435 melanoma
# SW-620 colon = tested on: SW-620 colon
# MCF7 breast = tested on: MCF7 breast
# HCT-116 colon = tested on: HCT-116 colon
# HCC-2998 colon = tested on: HCC-2998 colon
# KM12 colon = tested on: KM12 colon
Compound,growth (MDA-MB-435 melanoma),growth (SW-620 colon),growth (MCF7 breast),growth (HCT-116 colon),growth (HCC-2998 colon),growth (KM12 colon)
CCC(CCC(C)C1CCC2C3CC=C4CC(O)CCC4(C)C3CCC12C)C(C)C (centres undefined) (tested in a mixture with another compound),85%,104%,95.8%,79%,-53.1% (active),91.4%
O=c1[nH]c(=O)n(C2CC(O)C(CO)O2)cc1C(F)(F)F (centres undefined),47.8%,52.7%,23.6%,39.4%,–,51.8%
CN1CCCC1c1cccnc1 (centres undefined),119%,108%,97.1%,104%,–,104%
C[C@]12C[C@H](O)[C@H]3[C@@H](CCC4=CC(=O)CC[C@@]43C)[C@@H]1CC[C@@H]2C(=O)CO,103%,99.1%,101%,106%,–,99.9%
CC(=O)Nc1ccc2c(c1)Cc1c(F)c(F)c(F)c(F)c1-2,101%,103%,86.7%,86.3%,–,92.8%
O=C(c1nn(-c2ccc(Cl)cc2)cc1O)n1nc(C(F)(F)F)cc1-c1ccccc1,48.1%,39.6%,44%,8.39% (active),43.2%,50.8%
C=C(C)[C@H]1CC/C(C)=C/CC[C@]2(C)O[C@H]2CC/C(C=O)=C\C1O (some centres undefined),120%,108%,97.2%,105%,111%,114%
CSC1=Nc2c(c(C)c(-c3ccccc3)n2CCCN2CCCCC2)C2=NC(=O)C[C@H](C)N12,26.3%,61.5%,13.9%,–,60.7%,2.35% (active)
Cc1c(C(N)=O)sc2ncn(CC(=O)Nc3ccc(Cl)cc3)c(=O)c12,106%,106%,108%,105%,118%,117%
Nc1nc(Cl)c2[nH]cnc2n1,102%,105%,108%,–,-51.2% (active),109%
CCN(CC)CCOc1ccccc1-n1c(C)ccc1-c1ccccc1,42.1%,36.7%,98.3%,–,24.2%,50.6%
CCN(CC)CCCCNc1c2ccccc2[n+](C)c2c1[nH]c1ccccc12,-77.1% (active),-7.04% (active),-7.18% (active),0.472% (active),-56.4% (active),-12.9% (active)
CCOC(=O)C(C(C)=O)c1nc2sc3cc(Cl)ccc3n2c(=N)c1C#N (centres undefined),104%,98.4%,58.8%,103%,131%,44.1%
O=C(O)C(=O)O,96.4%,112%,98.4%,101%,–,102%
CCOC(=O)C(Cc1ccccc1)(C(=O)OCC)C(Br)C(=O)c1ccccc1 (centres undefined),77.3%,39.8%,56.9%,53.3%,100%,97.9%
Cc1cc(C)n(C(=O)c2nn(-c3ccc(Cl)cc3)cc2O)n1,32.1%,81.4%,81%,8.59% (active),82.8%,36.3%
NC(=O)c1ccccc1NC(=O)c1ccccc1Cl,105%,108%,115%,103%,116%,105%
CC(C)(C)c1ccc(S(=O)(=O)O)s1,102%,108%,98%,107%,112%,112%
C=CCOc1ccc2c(c1)CC[C@@H]1[C@@H]2CC[C@@]2(C)[C@H]1CC[C@]2(C)O,86.9%,64.3%,117%,94.4%,94.8%,58.2%
COc1ccc(Cn2cc3c(c2-c2ccccc2)CCc2cncnc2-3)cc1,0.92% (active),27.5%,39.4%,27.2%,53.1%,26.6%
COc1ccc(/C=N\Nc2ccc([N+](=O)[O-])cn2)cc1OC,72.9%,61.5%,74.7%,17.1%,99.7%,44.1%
Nc1cc(Cl)c(S(N)(=O)=O)cc1S(N)(=O)=O,113%,107%,96.2%,121%,–,105%
C[n+]1c2ccccc2c(Nc2ccc(N3CCCCC3)cc2)c2[nH]c3ccccc3c21,-96.4% (active),-90.8% (active),-74.6% (active),-98.7% (active),-96.1% (active),-96.5% (active)
